Among all 2,500 compounds or so, about 1,100 (44%) were called active. The set was probably picked from earlier hits. This is one part of the list. Values without a mark were called inactive.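 The calls were made as follows: active = inhibition above 50% at 4 µM in the single-point screen; inactive = inhibition of 50% or less.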

A word on the inhibition: it is the change of the read-out against control, counted positive when it falls.

The test in a line: blockers of TNF-a NF-kB luciferase induction – cell-based, HEK293T NF-kB-Luc, luminescence, selectivity assay for NOD1/NOD2 signaling inhibitor project, primary screen (AID 1852). The conditions noted are these: TNF-a induced, 14 h, at 4 µM, active compounds read high.
In the case of `COc1ccc(NC(=O)CSc2ccc(-c3cccs3)nn2)c(OC)c1`, the inhibition was 72.8% (active). As to `O=C1NC(=S)S/C1=C\c1cc2ccccc2nc1N1CCCCC1`, the inhibition was 42%. As for `Cc1c(OCC(=O)N2CCN(c3ccccc3)CC2)ccc2c3c(c(=O)oc12)CCCC3`, the inhibition was 14.2%. The figure for `CC(C)C[C@H](NC(=O)c1nc[nH]c1C(=O)N(C)Cc1ccccc1)C(=O)OC(C)(C)C` is 26.1%; for `O=S(=O)(/C(=C/c1ccc(C(F)(F)F)cc1)c1nc2ccccc2[nH]1)c1ccccc1` it is 72.8% (active); for `CC1CCc2nc(N)c(C#N)c(-c3cccnc3)c2C1` (stereo unspecified) it is 85.3% (active). `Cc1ccc(NC(=S)N/N=C/c2ccc([N+](=O)[O-])s2)cc1`: the inhibition is 100% (active).

Consider `Cc1cc(/C=C2\SC(=S)N(C)C2=O)c(C)n1-c1cccc(O)c1`, for which the inhibition is -111%. Then `O=C(CN1CCN(CCC(=O)Nc2ccccc2F)CC1)Nc1ccc(Cl)cc1`, with 2%. As for `CCCCCc1cc(O)c2c(C)cc(=O)oc2c1`, the inhibition was 71.7% (active). The figure for `C=CCN(C(=O)CCc1ccccc1OC)c1nc(-c2ccc(S(C)(=O)=O)cc2)cs1` is -10.1%; for `CC(C)C1Nc2c(O)cc(Cl)c([N+](=O)[O-])c2C2C=CCC21` (stereo unspecified) it is 74.1% (active); for `CC(C)(C)C(=O)Cn1ncc(Cl)c(Cl)c1=O` it is 10.7%. Then `CCOc1ccc2nc(NC(=O)c3ccccn3)sc2c1`, with 102% (active); and `Cc1noc2ncnc(N3CCN(c4cccc(Cl)c4)CC3)c12`, with 19%; and `c1ccc2c(c1)oc1c(Nc3ccc(CN4CCOCC4)cc3)ncnc12`, with 4.6%. Then `O=C(COc1nsnc1N1CCOCC1)Nc1ccc(Br)cc1`, with 4.1%; and `COc1cc(/C=N/NC(=O)c2cc(-c3ccc4c(c3)OCO4)n[nH]2)ccc1O`, with 55.4% (active). Take `CCOc1ccc(/C=C2\C(=O)c3ccccc3OC2c2ccccc2)cc1` (stereo unspecified): the inhibition is -5.4%.

With `CCSc1nsc(NC(=O)Nc2cccc(C(C)=O)c2)n1`, the inhibition is 30.4%. Then `CC(=O)c1cccc(NS(=O)(=O)c2ccc(NC(=O)N3CCCCC3)cc2)c1`, with 19.3%.

`COc1ccc(-c2n(Cc3ccccc3)c3ccccc3[n+]2Cc2ccccc2)cc1`: the inhibition is 53.1% (active).

In the case of `Cc1oc2c(c1C(=O)NCc1cccnc1)C(=O)c1ccccc1C2=O`, the inhibition is 97.7% (active). Then `Cc1ccccc1-c1cc(C(=O)Nc2sc(C(=O)OC(C)C)c(C)c2C#N)c2ccccc2n1`, with 94.3% (active).

Turning to `COc1ccccc1C(=O)Nc1nc2ccccc2[nH]1`, the inhibition is 82.8% (active). In the case of `Cc1csc2ncnc(N3CCN(C(=S)Nc4ccc(F)cc4F)CC3)c12`, the inhibition is 66.9% (active).

For the molecule `CCOC(=O)N1CCN(C(=O)c2ccc(Oc3ccc([N+](=O)[O-])cc3)cc2)CC1`, the inhibition was -11.6%. Consider `CC1=C(C(=O)OCc2ccc3c(c2)OCO3)C(c2ccc(Cl)cc2)NC(=O)N1` (stereo unspecified), for which the inhibition is 102% (active). Take `CCCCCCCCC[n+]1cccc2c3ccccc3ccc21`: the inhibition is 83.9% (active). Take `CCOC(=O)/C=C/S(=O)(=O)c1ccc(NC(C)=O)cc1`: the inhibition is 64% (active). The figure for `O=C(CCl)N1c2ccccc2OCC1c1ccccc1` (stereo unspecified) is 62.2% (active); for `CCN1CCN(Cc2ccc(NC(=O)c3ccc(C)c(NC(=O)c4ccno4)c3)cc2C(F)(F)F)CC1` it is -16.6%; for `N=C1SC(c2ccccc2)C(=O)N1c1ncc(Cc2ccccc2Cl)s1` (stereo unspecified) it is 106% (active). Then `N=C1SCC(=O)N1c1ncc(Cc2ccc(F)cc2)s1`, with 109% (active); and `COc1ccc(-n2cc(C#N)c(=O)[nH]c2=O)cc1`, with 47.1%; and `Cn1c(N2CCN(c3ccccn3)CC2)nc2c1c(=O)n(Cc1ccc(Cl)cc1)c(=O)n2C`, with 17.7%.

For the molecule `COC(CN(C(=O)CCl)C(C(=O)NC1CCCC(C)C1C)c1ccc(C)cc1)OC` (stereo unspecified), the inhibition was 15.4%.

Turning to `O=C(Cc1cccs1)N/N=C\c1ccc([N+](=O)[O-])s1`, the inhibition was 49.1%. The figure for `Oc1nc(Nc2ccc(Cl)cc2Cl)sc1/C=C1\C=Nc2ccccc21` is 5.6%.

As for `C=C(CCC(=O)c1ccccc1)C(=O)c1ccccc1`, the inhibition is -0.6%. Then `Cc1nc2ccc(NC(=O)CCS(=O)(=O)c3ccccc3)cc2s1`, with -1.1%; and `COc1ccc2cc3c(N)nn(C(=O)c4ccccc4[N+](=O)[O-])c3nc2c1`, with 79.5% (active).

As for `O=[N+]([O-])c1cccc(NC(=S)Nc2nc(-c3ccc(Cl)cc3Cl)cs2)c1`, the inhibition is 64.3% (active). Take `O=[N+]([O-])c1ccc(O)c(/C=N\N=C2c3ccccc3-c3ccccc32)c1`: the inhibition is 77% (active). The figure for `COc1ccc(NS(=O)(=O)c2ccc3c(c2)NC(=O)C(C)S3)cc1` (stereo unspecified) is 9.8%; for `O=C(Nc1ccc(Br)c2ccccc12)c1ccc2ccccc2c1O` it is 42.5%; for `COc1cc(CNc2ccc3[nH]c(=O)[nH]c3c2)ccc1OCc1ccc(F)cc1Cl` it is 28.6%.

In the case of `O=C(Nc1ccncc1)c1c(F)cccc1F`, the inhibition is 59.3% (active). The figure for `COc1ccc(C2C(C(=O)N3CCOCC3)CCC(=O)N2c2ccc(OC)cc2)cc1` (stereo unspecified) is 17.2%; for `O=C(Oc1c(-c2ccccc2)c(=O)n2c3c(cccc13)CC2)c1ccc(Cl)cc1` it is 90.1% (active); for `CCc1nnc(NC(=O)c2ccc(Cl)c(S(=O)(=O)N3CCc4ccccc43)c2)s1` it is 53.5% (active). Then `CN1/C(=C\C=[N+](C)c2ccccc2)C(C)(C)c2ccccc21`, with 49.5%; and `O=c1cc(CSc2ccc(Cl)cc2)nc(-c2ccccn2)[nH]1`, with 102% (active); and `O=C(Nc1ccccn1)c1ccc(-c2ccccc2)cc1`, with -197%.

In the case of `O=C1/C(=C/c2ccncc2)CCC/C1=C\c1ccncc1`, the inhibition was 89.9% (active). For `Cc1sc(NC(=O)c2ccccc2)c(C(c2ccccn2)N2CCN(CCO)CC2)c1C` (stereo unspecified), the inhibition was 51.9% (active).

Values taken from PubChem BioAssay AID1852 (Sanford-Burnham Center for Chemical Genomics, 2009).
